We go through 16 compounds from PubChem BioAssay.

Assay [1] in a line: polyglutamine-triggered caspase-3 activation inhibitors, cell-based (AID 1583). Conditions: polyglutamine-induced caspase-3 activation, cell assay; stronger effect = higher value;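 tested at 10 µM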.
Assay [2] in a line: suppressors of polyQ aggregation in yeast, 75Q-TubU reporter (AID 1593). The settings on record: Yeast 75Q polyglutamine aggregation reporter.
Assay [3] can be described thus: rescue of polyQ-huntingtin neuronal dysfunction in worms, whole organism, C. elegans mechanosensory neurons, N-terminal huntingtin (AID 1599). The settings on record: touch response, stronger effect = higher value.
Assay [4] is described as follows: inhibitors of mitochondrial cytochrome c release, biochemical, purified mitochondria (AID 1603).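 Further: mouse liver mitochondria challenged with calcium chloride; signal normalized to the plate average as 100%.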 Conditions: stronger effect = lower value.
Assay [5] is described as follows: inhibitors of polyQ protein aggregation (AID 1604). Conditions: polyglutamine-induced protein aggregation inhibition assay; stronger effect = higher value; tested at 2.5 µM.
The target of assay [6] is ATP-dependent translocase ABCB1 (Homo sapiens) (UniProt P08183). Description: MDR1 (ABCB1) efflux transporter inhibition, cell-based (AID 377). Conditions: MDR1-expressing cells, fluorescent substrate accumulation slope; stronger effect = higher value; concentration not given here.

Where “and” joins values, the source holds several entries; their conditions need not be identical. Equal entries are not always repeated. Inconclusive results are not listed. For part of these data: Entries with a potency or affinity are not part of this list. Calls of active or inactive are those of the source. No stated cut-off is given here; in the data, active means fluorescence slope change above about 50%; inconclusive means mostly about 31% to 49%; inactive means weaker than that.

ATP-dependent translocase ABCB1 (Homo sapiens), sequence (P08183 whole entry, looked up): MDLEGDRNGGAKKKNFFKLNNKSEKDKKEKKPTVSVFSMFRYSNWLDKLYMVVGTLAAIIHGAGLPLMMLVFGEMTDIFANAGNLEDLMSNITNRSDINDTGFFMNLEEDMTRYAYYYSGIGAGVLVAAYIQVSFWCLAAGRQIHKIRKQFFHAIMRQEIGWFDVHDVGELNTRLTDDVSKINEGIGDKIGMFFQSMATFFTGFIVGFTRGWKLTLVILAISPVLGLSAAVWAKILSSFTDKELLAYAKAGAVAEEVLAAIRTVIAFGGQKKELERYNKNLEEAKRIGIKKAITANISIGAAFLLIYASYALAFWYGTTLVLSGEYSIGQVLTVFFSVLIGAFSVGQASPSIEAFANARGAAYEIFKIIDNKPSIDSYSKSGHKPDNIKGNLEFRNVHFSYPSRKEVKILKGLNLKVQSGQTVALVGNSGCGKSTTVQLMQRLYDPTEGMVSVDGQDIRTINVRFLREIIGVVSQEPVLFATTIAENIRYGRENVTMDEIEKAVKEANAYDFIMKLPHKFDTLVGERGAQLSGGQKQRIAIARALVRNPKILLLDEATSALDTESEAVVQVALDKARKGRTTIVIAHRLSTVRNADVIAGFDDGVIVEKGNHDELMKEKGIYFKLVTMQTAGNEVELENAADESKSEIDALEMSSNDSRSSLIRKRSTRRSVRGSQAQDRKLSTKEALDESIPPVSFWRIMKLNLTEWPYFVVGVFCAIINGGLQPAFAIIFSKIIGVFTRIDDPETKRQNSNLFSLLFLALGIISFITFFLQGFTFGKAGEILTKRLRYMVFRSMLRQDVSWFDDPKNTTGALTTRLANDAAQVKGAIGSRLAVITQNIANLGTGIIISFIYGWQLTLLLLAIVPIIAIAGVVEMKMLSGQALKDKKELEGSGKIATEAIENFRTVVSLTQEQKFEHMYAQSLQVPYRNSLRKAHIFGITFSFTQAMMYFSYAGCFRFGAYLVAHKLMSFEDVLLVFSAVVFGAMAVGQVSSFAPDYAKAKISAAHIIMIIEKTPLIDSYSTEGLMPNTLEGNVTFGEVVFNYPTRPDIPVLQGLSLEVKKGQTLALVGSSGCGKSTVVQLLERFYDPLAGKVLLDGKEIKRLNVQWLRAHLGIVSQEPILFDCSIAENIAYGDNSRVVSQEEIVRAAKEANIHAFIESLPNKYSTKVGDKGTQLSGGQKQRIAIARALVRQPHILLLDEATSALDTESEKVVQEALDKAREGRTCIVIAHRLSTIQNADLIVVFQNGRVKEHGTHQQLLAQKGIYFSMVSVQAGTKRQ

By inhibition is commonly meant the relative decrease from the control value, in per cent. `COc1ccc(CCN(C)CCCC(C#N)(c2ccc(OC)c(OC)c2)C(C)C)cc1OC` (centres undefined): the inhibition in assay [1] was determined as 15.1%. The compound further yielded a score in assay [2] of 1.28. The compound also returned a rescue above control in assay [3] of 2.45. Besides, the cytochrome c release ratio in assay [4] came out at 0.62. Also, in assay [5], the inhibition of aggregation is 62.8%.
For `NC(=O)NC(=O)Cc1ccccc1`, in that order: 24.8%, 1.34, -4.86, 1.02 and 4.16%.
As for `C=CCSCC1Nc2cc(Cl)c(S(N)(=O)=O)cc2S(=O)(=O)N1` (centres undefined), the inhibition in assay [1] was -19.5%. In assay [2], the score turned out to be 0.96. The compound also gave a rescue above control in assay [3] of 4.12. Besides, the cytochrome c release ratio in assay [4] came to 0.99. Besides, the inhibition of aggregation in assay [5] is -7.48%.
As to `Cn1cnc2c1c(=O)[nH]c(=O)n2C`, the inhibition in assay [1] came out at 30.4%. Further, the score in assay [2] was 1.43. The compound also had a rescue above control in assay [3] of -0.5. Further, in assay [4], the cytochrome c release ratio amounted to 0.76. Moreover, the inhibition of aggregation in assay [5] is 28.1%.
`O=C(N[C@H](CO)[C@H](O)c1ccc([N+](=O)[O-])cc1)C(Cl)Cl`: the inhibition in assay [1] is -3.82%. In assay [2], this compound yielded a score of 1. The compound further yielded a rescue above control in assay [3] of -3.71. Also, in assay [4], the cytochrome c release ratio was determined as 0.72. In assay [5], the inhibition of aggregation came out at 55%.
Turning to `CN(C)C(=O)Oc1cccc([N+](C)(C)C)c1`, the inhibition in assay [1] is 15.7% and 16.9%. In addition, the score in assay [2] was 1.16 and 1.39. In assay [3], the rescue above control is 10.4 and -12.8. Moreover, the cytochrome c release ratio in assay [4] is 0.9 and 1.01. Besides, in assay [5], the inhibition of aggregation is 74.6% and 38%.
Take `CCOC(N)=O`: the inhibition in assay [1] is -5.88%. The score in assay [2] came to 1.23. Also, in assay [3], the rescue above control was -10. The cytochrome c release ratio in assay [4] stood at 0.98. Also, in assay [5], the inhibition of aggregation turned out to be 58.9%.
Consider `CN1CCN(CC(=O)N2c3ccccc3C(=O)Nc3cccnc32)CC1`, for which the inhibition in assay [1] amounted to 9.26%. The compound further registered a score in assay [2] of 1.57. The compound further returned a rescue above control in assay [3] of 18.8. For the same compound, the cytochrome c release ratio in assay [4] turned out to be 1.27. In assay [5], the inhibition of aggregation came out at 63.5%.
On to `N[C@@H](CCC(=O)N[C@@H](CS)C(=O)NCC(=O)O)C(=O)O`, for which the inhibition in assay [1] came out at 17.6%. In assay [2], this compound yielded a score of 1.4. For the same compound, the rescue above control in assay [3] was -4.11. For the same compound, the cytochrome c release ratio in assay [4] is 0.98. Also, the inhibition of aggregation in assay [5] stood at 45.5%.
`Cc1cc(CC(=O)O)n(C)c1C(=O)c1ccc(Cl)cc1`: in assay [1], the inhibition was -20.4%. Also, in assay [2], the score is 0.85. Moreover, the rescue above control in assay [3] is 20.8. In addition, in assay [4], the cytochrome c release ratio was found to be 0.92. For the same compound, in assay [5], the inhibition of aggregation came to 83.3%.
For the compound `CCN(CC)CCOC(=O)C(Cc1cccc2ccccc12)CC1CCCO1` (centres undefined), the fluorescence slope change in assay [6] is 91.9% (active). The inhibition in assay [1] is -17.5%. The compound also came in with a score in assay [2] of 1.25. The compound also returned a rescue above control in assay [3] of 1.39. Also, in assay [4], the cytochrome c release ratio was determined as 1.11. Moreover, the inhibition of aggregation in assay [5] is 22.2%.
As to `Nc1ccc(S(=O)(=O)Nc2cnc3ccccc3n2)cc1`, the inhibition in assay [1] worked out at 26.1%. In assay [2], this compound returned a score of 1.42. The compound also returned a rescue above control in assay [3] of 9.63. Also, the cytochrome c release ratio in assay [4] was 1.1. Also, in assay [5], the inhibition of aggregation worked out at 22.7%.
On to `CC(C)(Sc1cc(C(C)(C)C)c(O)c(C(C)(C)C)c1)Sc1cc(C(C)(C)C)c(O)c(C(C)(C)C)c1`, for which the fluorescence slope change in assay [6] was 6.4% (inactive). Further, the inhibition in assay [1] is -32.2%. In assay [2], the score amounted to 0.29. The compound also gave a rescue above control in assay [3] of -10.5. In addition, the cytochrome c release ratio in assay [4] was found to be 0.46. Besides, the inhibition of aggregation in assay [5] was found to be 23.1%.
Regarding `CCN(CCCCOC(=O)c1ccc(OC)c(OC)c1)C(C)Cc1ccc(OC)cc1` (centres undefined), the fluorescence slope change in assay [6] is -44.1% (inactive). Further, in assay [1], the inhibition worked out at 24.4%. This compound displayed a score in assay [2] of 1.51. The same compound returned a rescue above control in assay [3] of 1.7. Moreover, the cytochrome c release ratio in assay [4] amounted to 0.92. Further, in assay [5], the inhibition of aggregation was determined as 65.1%.
Take `CCN(CC)CCOC(=O)C(c1ccccc1)C1CCCCC1` (centres undefined): in assay [6], the fluorescence slope change was 89.7% (active). Further, in assay [1], the inhibition is 14.6%. For the same compound, the score in assay [2] is 1.92. For the same compound, the rescue above control in assay [3] was 0.94. Also, the cytochrome c release ratio in assay [4] was determined as 1.03. In assay [5], the inhibition of aggregation turned out to be 6.35%.
In the case of `Oc1c(Br)cc(Br)c2cccnc12`, the inhibition in assay [1] is 46.3%. In addition, the score in assay [2] is -0.06. Also, in assay [3], the rescue above control came to 10.9. In addition, in assay [4], the cytochrome c release ratio was 2. The inhibition of aggregation in assay [5] worked out at 80.3%.
